Results reported in PubChem BioAssay (EPA / NIEHS).
Inconclusive results are not listed. The source made the active and inactive calls. The calls were made as follows, unless noted: active = hit-call score of the fitted dose curve at least 0.9, where 1 is the maximum; inconclusive = response in the unintended direction; inactive = score below 0.9.

Legend:
[1] = VALA_TUBHUV_Agonist_CellCount: Viability Assessment in the VALA Sciences human Umbilical Vein Endothelial Tubule Formation (TUBHUV) Agonism Assay (AID 2284309)
In short: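 HUVEC co-cultured 1:3 with HDF for 3 days in 10 ng/ml VEGF, then compounds added in VEGF medium for a further 3 days (72 h). Nuclear-stain/CD31 imaging cell count. Positive-direction fit versus 0.1% DMSO vehicle.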

[2] = VALA_TUBIPS_Agonist_TubuleLength: VALA Sciences human iPS-derived Endothelial Tubule Formation (TUBIPS) Agonism Assay (AID 2284311)
In short: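 Human iPS-derived endothelial cells were exposed to compound for 72 h. Tubule formation was imaged by high-content fluorescence and scored as gain of signal relative to DMSO vehicle (agonist mode).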

[3] = IUF_NPC4_neurite_length_120hr: Leibniz Research Institute for Environmental Medicine (IUF) 120-hour Neuronal Morphology Assay for Neurite Length (NPC4) (AID 2284302; active = hit-call score of the fitted dose curve at least 0.9, where 1 is the maximum; inactive = score below 0.9)
In short: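 Read-out is mean neurite length in µm of TUBB3-positive neurons, skeletonized from high-content fluorescence images after 120 h. Single 0.3 mm primary human neural progenitor spheres differentiated on poly-D-lysine/laminin under continuous compound exposure; DMSO was baseline.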

[4] = IUF_NPC5_oligodendrocyte_differentiation_120hr: Leibniz Research Institute for Environmental Medicine (IUF) 120-hour Oligodendrocyte Differentiation Assay (NPC5) (AID 2284304);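 also: share of O4-positive cells among Hoechst nuclei found by CNN image analysis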
Protocol: IUF_NPC2-5 is a cell-based, multiplexed assay that uses hNPC, a human primary neural progenitor cells, with measurements taken at 72 or 120 hours after chemical dosing in a 96-well plate. Human neural progenitor cells (hNPC) are generated from human fetal brain cortex at gestational week (GW) 16-19. In the neural progenitor cell migration and differentiation assay (NPC2-5), hNPCs grown as spheres are plated on an extracellular matrix and migrate and differentiate out of the sphere core. The processes radial glia migration, neuronal and oligodendrocyte migration as well as neuronal differentiation, neuronal morphology and oligodendrocyte differentiation are studied using automated phase contrast imaging and automated fluorescence imaging in combination with high content image analysis. In parallel, the cell viability is assessed using an alamar blue viability assay and the cytotoxicity using a lactate dehydrogenase dependent membrane integrity assay.IUF_NPC5_oligodendrocyte_differentiation_120hr is one of 12 assay components measured from the IUF_NPC2-5 assay. Oligodendrocyte differentiation at 120 hr is determined as the number of all O4-positive cells in percent of the number of Hoechst-positive nuclei in the total neurosphere migration area (see IUF_NPC2a_ glia_migration_120hr) after 120 hr of migration/differentiation. Oligodendrocytes are automatically identified using a convolutional neural network (CNN) that was trained using manually annotated images of differentiated oligodendrocytes.Data from the IUF_NPC5_oligodendrocyte_differentiation_120hr component was analyzed at the endpoint IUF_NPC5_oligodendrocyte_differentiation_120hr in the positive analysis fitting direction relative to DMSO as the negative control and baseline of activity. Using a type of differentiation reporter, loss-of-signal activity can be used to understand developmental effects.
Culture protocol: After the cell expansion period the cells are cultured for up to four weeks in which they are passaged every week as described in 3.6. Between one to three days after passaging spheres at a size of 0.3 mm are picked for the test method. […] Therefore, half of the test condition solution (e.g. solvent control or compound dilution) is replaced by freshly prepared test condition solution.Test Method: Migration distance and cytotoxicity is determined after 72 hours based on brightfield images of each well. […] On the ICC images, migration after 120 hours, neuronal and oligodendrocyte number, neuronal morphology and neuron/oligodendrocyte specific migration is assessed. immunocytochemical staining (ICC) generates an image for each sphere. […]

[5] = IUF_NPC4_neurite_area_120hr: Leibniz Research Institute for Environmental Medicine (IUF) 120-hour Neuronal Morphology Assay for Neurite Area (NPC4) (AID 2284305)
In short: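 Neurite area is read out as the mean pixel area, excluding nuclei, of skeletonized TUBB3-positive neurons imaged after 120 h. Primary human neural progenitor spheres differentiated on poly-D-lysine/laminin with compound present from day 0. Activity was referenced to DMSO controls.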

[6] = IUF_NPC2-5_cytotoxicity_72hr: Cytotoxicity Assessment at 72 hours in the Leibniz Research Institute for Environmental Medicine (IUF) Neural Progenitor Cell Migration and Differentiation Assay for Cytotoxicity (NPC2-5) (AID 2284306);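 also: LDH release into supernatant measured by resorufin fluorescence marking membrane damage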
In short: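 Membrane integrity loss was scored from fluorescence (RFU) of resorufin generated by LDH in culture supernatant, 72 h after dosing. Differentiating human progenitor spheres received seven serial compound concentrations alongside a solvent control.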

[7] = IUF_NPC2-5_cytotoxicity_120hr: Cytotoxicity Assessment at 120 hours in the Leibniz Research Institute for Environmental Medicine (IUF) Neural Progenitor Cell Migration and Differentiation Assay (NPC2-5) (AID 2284307);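 as to AC50: LDH released into supernatant as membrane damage marker via resorufin fluorescence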
In short: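 Sphere plating starts differentiation and exposure together at day 0. Compound solution is half-replaced on day 3. At 120 h, medium supernatant is taken for an LDH membrane-integrity read based on resazurin reduction to resorufin fluorescence.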

[8] = IUF_NPC2-5_cell_number_120hr: Cell Number Assessment at 120 hours in the Leibniz Research Institute for Environmental Medicine (IUF) Neural Progenitor Cell Migration and Differentiation Assay (NPC2-5) (AID 2284308; active = hit-call score of the fitted dose curve at least 0.9, where 1 is the maximum; inactive = score below 0.9;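 also: count of Hoechst-stained nuclei in migration zone around plated human neural progenitor spheres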)
In short: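 hNPC spheres, one per well, PDL/laminin, N2 medium, 37C, 5% CO2. Dosing day 0 → half-medium change with fresh compound day 3 → fix 120 h. Readout: Hoechst+ nuclei count, migration area; 7 concentrations plus solvent control.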

[9] = IUF_NPC2-5_viability_120hr: Viability Assessment at 120 hours in the Leibniz Research Institute for Environmental Medicine (IUF) Neural Progenitor Cell Migration and Differentiation Assay (NPC2-5) (AID 2284312; active = hit-call score of the fitted dose curve at least 0.9, where 1 is the maximum; inactive = score below 0.9)
In short: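 Alamar blue resorufin fluorescence read after 5 days of differentiation, with compound present from day 0 and replenished at day 3. Primary hNPC spheres on laminin-coated plates, 37C; seven concentrations plus solvent control, fitted against DMSO.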

[10] = VALA_TUBHUV_Antagonist_CellCount: Viability Assessment in the VALA Sciences human Umbilical Vein Endothelial Tubule Formation (TUBHUV) Antagonism Assay (AID 2284310)
In short: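 HUVEC co-cultured with HDF (1:3) 3 days in 10 ng/ml VEGF, then 3 days with compounds in VEGF medium. Fixed, nuclear stain and CD31 immunofluorescence, imaged; cell counts fitted versus 0.1% DMSO, loss of signal read as lower viability.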

Measured: AC50

COC(=O)[C@H]1[C@H]2C[C@@H]3c4[nH]c5cc(OC)ccc5c4CCN3C[C@H]2C[C@@H](OC(=O)c2cc(OC)c(OC)c(OC)c2)[C@@H]1OC
inactive: [1] | [2]

OCC(O)CO
not listed: [1] | [2] | [10]
inactive: all other assays above

CCCCC(CC)COP(=O)(OCC(CC)CCCC)OCC(CC)CCCC (stereo not given)
inactive: [1] | [10]

O=C1OC(c2ccc(O)cc2)(c2ccc(O)cc2)c2ccccc21
inactive: [1] | [10] | [2]

CN(C)CCCN1c2ccccc2Sc2ccc(Cl)cc21
active: [3] 6.02 µM | [4] 0.756 µM | [5] 8.38 µM | [6] 15.3 µM | [7] 5.75 µM | [8] 12.8 µM | [9] 10.9 µM

Cc1ccc(-c2cc(C(F)(F)F)nn2-c2ccc(S(N)(=O)=O)cc2)cc1
inactive: [1] | [10] | [2]

CC(=O)CC(c1ccccc1)c1c(O)c2ccccc2oc1=O (stereo not given)
not listed: [1] | [2] | [10]
inactive: all other assays above

Nc1nc(Cl)nc2c1ncn2[C@H]1C[C@H](O)[C@@H](CO)O1
active: [1] 1.56 µM
inactive: [10]

O=C1NC(=O)C(c2ccccc2)(c2ccccc2)N1
not listed: [1] | [2] | [10]
inactive: all other assays above
